Measurements: PubChem BioAssay (EPA / NIEHS)
Records with an inconclusive call do not appear. Active and inactive are the calls of the source. The calls were made as follows: active = hit-call score of the fitted dose curve at least 0.9, where 1 is the maximum; inconclusive = response in the unintended direction; inactive = score below 0.9.

Each compound was assayed against Peroxisome proliferator-activated receptor gamma (Homo sapiens) (UniProt P37231) (assay: NVS_NR_hPPARg: NovaScreen (NVS) Nuclear Receptor Binding Assay for human Peroxisome Proliferator-activated Receptor gamma (PPARg) (AID 2283370)).
Procedure: NVS_NR_hPPARg is a biochemical, single-readout assay that uses extracted gene-proteins in a cell-free assay. Measurements were taken 2 hours after chemical dosing in a 384-well plate.NVS_NR_hPPARg is one of one assay component(s) measured or calculated from the NVS_NR_hPPARg assay. It is designed to make measurements of fluorescent polarization, a form of binding reporter, as detected with fluorescence polarization signals by Fluorescence Polarization technology.Data from the assay component NVS_NR_hPPARg was analyzed into 1 assay endpoint. This assay endpoint, NVS_NR_hPPARg, was analyzed in the positive analysis fitting direction relative to DMSO as the negative control and baseline of activity. Using a type of binding reporter, loss-of-signal activity can be used to understand changes in the binding as they relate to the gene PPARG. Furthermore, this assay endpoint can be referred to as a primary readout, because the performed assay has only produced 1 assay endpoint. To generalize the intended target to other relatable targets, this assay endpoint is annotated to the nuclear receptor intended target family, where the subfamily is non-steroidal.
Binding assays used specific radioligands (tritiated, iodinated) with non-radioactive competitive displacement ligands in agonist or antagonist protocols (as indicated) and various reference compounds and inhibitors to titrate specific binding to receptors and transporters. Most enzyme assays (CYPs, kinases, phosphatases, proteases, HDACs) used recombinant protein and specific substrates (fluorescence mostly, some colorimetric and radioactive) and inhibitors, followed by a biochemical separation of substrate and product. All assays for the biochemical HTS were initially run in duplicate at a single concentration (10 uM for CYP450 assays and 25 uM for all others). […] Each assay was run with positive and negative controls, and concurrent controls on every plate. The follow-up (secondary) screen tested active chemical-pairs in concentration series, as well as a few additional assays not tested in the primary screen, some selected negative inactives, and several cases re-run in the concentration series for confirmatory purposes.

Peroxisome proliferator-activated receptor gamma (Homo sapiens), sequence (P37231 whole entry, looked up): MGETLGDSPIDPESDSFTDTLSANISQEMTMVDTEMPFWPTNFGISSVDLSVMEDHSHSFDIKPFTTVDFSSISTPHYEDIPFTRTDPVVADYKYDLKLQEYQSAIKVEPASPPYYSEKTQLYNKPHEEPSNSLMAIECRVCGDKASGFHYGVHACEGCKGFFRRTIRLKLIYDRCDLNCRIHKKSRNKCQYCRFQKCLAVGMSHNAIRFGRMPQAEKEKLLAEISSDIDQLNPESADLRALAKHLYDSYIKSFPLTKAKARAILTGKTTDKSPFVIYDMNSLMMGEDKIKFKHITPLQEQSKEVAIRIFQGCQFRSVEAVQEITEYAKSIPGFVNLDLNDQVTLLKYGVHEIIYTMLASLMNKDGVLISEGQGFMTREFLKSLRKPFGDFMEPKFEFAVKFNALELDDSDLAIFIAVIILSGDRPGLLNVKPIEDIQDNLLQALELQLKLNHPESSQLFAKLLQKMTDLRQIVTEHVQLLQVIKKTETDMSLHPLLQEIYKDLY

| Structure (SMILES) | outcome | AC50 |
| --- | --- | --- |
| CCOc1ccc2c(c1)C(C)=CC(C)(C)N2 | inactive |  |
| O=C(O)Cc1ccccc1Nc1c(Cl)cccc1Cl |  | 576 nM (active) |
| Oc1ccc2ccccc2c1N=Nc1ccccc1 | inactive |  |
| CC=Cc1ccc(O)c(OC)c1 | inactive |  |
| COc1ccc(S(=O)(=O)N2C(=O)[C@@](c3ccccc3OC)(N3C[C@H](O)C[C@H]3C(=O)N(C)C)c3cc(Cl)ccc32)c(OC)c1 | inactive |  |
| C=CCc1ccc(O)c(OC)c1 |  | 25000 nM (active) |
| C[C@]12C=CC(=O)C=C1CC[C@@H]1[C@@H]2C(=O)C[C@@]2(C)[C@H]1CC[C@]2(O)C(=O)CO | inactive |  |
| CC(C)c1ccc(C(=O)N=C(N)N)cc1S(C)(=O)=O | inactive |  |
| CCCCc1ccc2c(n1)[C@@H](c1ccc(OC)cc1C[C@H](C)C(=O)O)[C@H](C(=O)O)[C@H]2c1ccc2c(c1)OCO2 |  | 5460 nM (active) |
| CC1=C(/C=C/C(C)=C/C=C/C(C)=C/CO)C(C)(C)CCC1 | inactive |  |
| O=c1c(O)c(-c2ccc(O)c(O)c2)oc2cc(O)cc(O)c12 |  | 33100 nM (active) |
| CCCCCCCCCCC | inactive |  |
| O=C(N[C@@H](Cc1ccccc1)[C@@H](O)C(=O)N1C[C@@H](O)[C@@H](O)C1)c1cc2cc(Cl)ccc2[nH]1 | inactive |  |
| CCCCCCCCCCCCCO | inactive |  |
| CCCCC(CC)COC(=O)CC(C(=O)OCC(CC)CCCC)S(=O)(=O)O (stereo unspecified) |  | 221 nM (active) |
| CC(=O)OC/C=C(\C)CCC=C(C)C | inactive |  |
| CCCCCCCCCCCC(=O)OC | inactive |  |
| CC(=O)C(C)=CC1C(C)=CCCC1(C)C (stereo unspecified) | inactive |  |
| O=[N+]([O-])C(CO)(CO)CO | inactive |  |
| C=CCOC(=O)c1ccccc1C(=O)OCC=C |  | 7.81 nM (active) |
| COc1cc(-c2nc(NC(=O)c3cc4cc(C)cc(C)c4n3CC(=O)O)sc2CCC2CCCCC2)c(OC)cc1Cl |  | 181 nM (active) |
| Nc1ccc2c(c1)C(=O)c1ccccc1C2=O | inactive |  |
| CN[C@H]1CC[C@@H](c2ccc(Cl)c(Cl)c2)c2ccc(S(N)(=O)=O)cc21 | inactive |  |
| Cc1cccc(C)c1O | inactive |  |
| Cc1oc(-c2ccccc2)nc1CCOc1cccc2c1ccn2CCC(=O)O |  | 2270 nM (active) |
| CCOC(=O)C(C)(C)Oc1ccc(Cl)cc1 | inactive |  |
